Screening data deposited in PubChem by NMMLSC.
BoNT A protease – BoNT/A light chain protease inhibitors, primary screen, biochemical, flow cytometry, MLPCN library. multiplex microsphere protease substrate cleavage. inhibition, % at 10 µM. 0.17% of 360,000 active. AID 588499, 2011; in the data active = inhibition above about 30%; inconclusive = no clear call, values can overlap the other calls
BoNT-F LC inh – BoNT/F light chain protease inhibitors, primary screen, biochemical, flow cytometry, MLPCN library | Botulinum neurotoxin type F light chain protease (Clostridium botulinum) | Multiplex microsphere protease cleavage assay | inhibition, % at 10 µM | 0.22% of 360,000 active | AID 588497, 2011; in the data active = inhibition above about 35%, passing the limit was not always enough; inconclusive = no clear call, values can overlap the other calls
Anthrax LF prot – Bacillus anthracis LF protease inhibitors, primary screen, biochemical, multiplex microsphere, MLPCN library; Lethal factor (Bacillus anthracis), P15917; multiplex microsphere protease cleavage assay; inhibition, % at 10 µM; 0.12% of 360,000 active; AID 588501, 2011; in the data active = inhibition above about 30%; inconclusive = no clear call, values can overlap the other calls
Target sequence (P15917 whole entry, looked up): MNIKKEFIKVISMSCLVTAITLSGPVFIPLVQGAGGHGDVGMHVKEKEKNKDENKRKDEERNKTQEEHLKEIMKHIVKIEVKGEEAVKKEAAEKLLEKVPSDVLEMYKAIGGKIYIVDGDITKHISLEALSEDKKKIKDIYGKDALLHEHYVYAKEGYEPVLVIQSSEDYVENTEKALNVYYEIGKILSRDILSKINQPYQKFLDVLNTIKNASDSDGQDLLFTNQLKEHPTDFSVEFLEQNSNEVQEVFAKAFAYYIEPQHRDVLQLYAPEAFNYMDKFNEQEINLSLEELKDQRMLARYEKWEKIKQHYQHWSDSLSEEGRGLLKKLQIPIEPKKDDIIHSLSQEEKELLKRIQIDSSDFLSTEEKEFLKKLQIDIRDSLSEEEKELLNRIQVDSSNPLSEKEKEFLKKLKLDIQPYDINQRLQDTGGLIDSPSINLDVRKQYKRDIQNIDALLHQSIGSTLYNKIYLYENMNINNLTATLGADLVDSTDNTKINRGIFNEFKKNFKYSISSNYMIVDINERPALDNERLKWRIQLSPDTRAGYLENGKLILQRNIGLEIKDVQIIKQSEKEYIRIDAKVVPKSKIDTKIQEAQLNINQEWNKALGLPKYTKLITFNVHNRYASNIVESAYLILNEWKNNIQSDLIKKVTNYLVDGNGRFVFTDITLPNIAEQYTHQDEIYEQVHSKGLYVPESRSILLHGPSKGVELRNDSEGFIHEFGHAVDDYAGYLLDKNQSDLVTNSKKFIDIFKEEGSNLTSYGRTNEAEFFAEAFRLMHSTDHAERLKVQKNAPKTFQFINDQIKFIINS
Autofluor counter – counter-screen for toxin protease inhibitors: compound fluorescence; AID 624483; fluorescence intensity (no concentration beside the values); compound autofluorescence counterscreen, microsphere flow cytometry; active compounds read high; 3.1% of 360,000 active; in the data active = fluorescence intensity above about 16000; inconclusive = no clear call, values can overlap the other calls
BoNT-A LC CP1 – BoNT/A light chain protease inhibitors, confirmation, biochemical, flow cytometry, cherry pick 1. shares compounds with BoNT-F LC inh. multiplex microsphere protease assay. inhibition, % at 10 µM. 3% of 720 active; in the data active = inhibition above about 32%
BoNTF LC inh 1 – BoNT/F light chain protease inhibitors, confirmation, biochemical, flow cytometry, cherry pick 1; 720 tested, under 10 active; AID 602140, 2011; shares compounds with BoNT-F LC inh; multiplex microsphere protease cleavage assay; inhibition, % at 10 µM; call rule not given here
LF protease CP1 – Bacillus anthracis LF protease inhibitors, confirmation, biochemical, multiplex microsphere, cherry pick 1; inhibition, % at 10 µM; shares compounds with BoNT-F LC inh; 720 tested, under 10 active; multiplex microsphere protease cleavage assay; call rule not given here
BoNTA LC inh 2 – BoNT/A light chain protease inhibitors, confirmation, biochemical, flow cytometry, cherry pick 2; shares compounds with BoNT A protease; multiplex microsphere protease cleavage assay; inhibition, % at 10 µM; 10% of 150 active; AID 602325, 2012; in the data active = inhibition above about 24%
LF protease CP2 – Bacillus anthracis LF protease inhibitors, confirmation, biochemical, multiplex microsphere. shares compounds with BoNT A protease. multiplex microsphere protease cleavage assay. inhibition, % at 10 µM. 7% of 150 active. AID 602327, 2012
BoNTF LC inh 2 – BoNT/F light chain protease inhibitors, confirmation, biochemical, flow cytometry, cherry pick 2; shares compounds with BoNT A protease; inhibition, % at 10 µM; multiplex microsphere protease cleavage assay; 7% of 150 active
A number is an active result; n = inactive; u = inconclusive; x = no result shown. Sampled rows, rich in hits. Any-hit rate of the full collection: about 3.5%. Cut-off read from the data, not from the text of the source, unless noted: active = inhibition above about 25%; inactive = the rest.

SMILES	BoNT A protease	BoNT-F LC inh	Anthrax LF prot	Autofluor counter	BoNTA LC inh 2	LF protease CP2	BoNTF LC inh 2	others
O=C(NCC(O)c1ccc([N+](=O)[O-])cc1)c1cccc(S(=O)(=O)N2CCCC2)c1 (stereo not drawn)	n	n	n	n	x	x	x
O=C(Cn1nc(Cc2cccnc2)c2ccccc2c1=O)NCc1ccc(F)cc1	n	n	n	n	x	x	x
CC(=NNc1nc2ccccc2o1)c1cc2ccccc2cn1	51	74	59	n	n	26	54
O=C(c1cc(-c2cccs2)nn1-c1ccccc1)N1CCN(S(=O)(=O)c2ccccc2)CC1	n	n	n	n	x	x	x
Cc1ccc(NC(=O)N2CCCC2C(=O)NCc2ccc(Cl)cc2)cc1 (stereo not drawn)	n	n	n	n	x	x	x
CC1=CC2C(C3C=CC2(C)C(=O)C3(C)O)C(C)(O)C1=O (stereo not drawn)	n	n	n	n	x	x	x
CC(C)CNC(=O)COC(=O)c1n[nH]c2ccccc12	n	n	n	n	x	x	x
CCc1cccc2c(C(=O)COC(=O)c3ccc(O)cc3)c[nH]c12	n	n	n	n	n	n	37
O=C(OCC(=O)c1c[nH]c2ccccc12)c1ccc(OC(F)F)cc1	n	n	n	n	n	n	n
CCc1cccc2c(C(=O)COC(=O)c3ccccc3)c[nH]c12	n	n	n	n	n	n	25
COc1ccc(C(=O)OCC(=O)c2c[nH]c3ccccc23)c(OC)c1	n	n	n	n	n	n	n
CN1CCN(C(=O)c2cccn(Cc3cccc(Cl)c3)c2=O)CC1	n	u	n	n	x	x	x
CC(Oc1ccc(Br)cc1)c1nc2c3ccccc3nc(=S)n2[nH]1 (stereo not drawn)	n	36.5	n	n	x	x	x	BoNT-A LC CP1=n;BoNTF LC inh 1=n;LF protease CP1=n
COc1cccc(N/C(SC)=C(/C#N)C(=O)NCc2cccs2)c1	n	n	n	n	x	x	x
Cc1cc2cc(CNC(=O)c3ccc(S(=O)(=O)N4CCCC4)cc3)ccc2n1C	80	n	n	n	n	n	n
COc1ccccc1CNC(=O)COC(=O)c1nc(Cl)ccc1Cl	n	n	n	n	x	x	x
CC1Oc2ccccc2N(CC(=O)Nc2ccc3c(c2)OCCO3)C1=O (stereo not drawn)	n	n	n	n	x	x	x
CN(CC(=O)NC1CCN(Cc2ccccc2)CC1)S(=O)(=O)c1ccc(Cl)cc1	n	74	54	n	n	n	n
COc1ccccc1Nc1ncnc2nc[nH]c12	n	n	n	n	x	x	x
CCN(CC)S(=O)(=O)c1ccc(C(=O)NCc2ccc3c(c2)cc(C)n3C)cc1	81	n	n	n	n	n	n
CN(C)c1ccc(/C=C2/C[N+](C)(C)C/C(=C/c3ccc(N(C)C)cc3)C2=O)cc1	86	n	41	n	48	28	n
O=C(OCC(=O)c1c[nH]c2ccccc12)c1cccc([N+](=O)[O-])c1	33	n	39	n	n	n	n
COc1ccc(N2CCN(C(=O)COC(=O)CCOc3ccc(C)cc3)CC2)cc1	n	n	n	u	x	x	x
CCOc1ccc(NC(=O)CN(C)C(=O)c2ccc3c(c2)S(=O)(=O)N=C2CCCCCN23)cc1OCC	94	87	110	n	n	n	n
Cc1sc2nc(CN3CCCCC3)nc(Cl)c2c1C	n	n	n	n	x	x	x
SMILES	BoNT A protease	BoNT-F LC inh	Anthrax LF prot	Autofluor counter	BoNTA LC inh 2	LF protease CP2	BoNTF LC inh 2	others
CC1CN(Cc2nc3c(c(=O)n(C)c(=O)n3C)n2Cc2ccccc2)CC(C)O1 (stereo not drawn)	n	n	n	n	x	x	x
CCOc1ccccc1C(=O)N[C@H](C(=O)OCc1cc([N+](=O)[O-])cc2c1OCOC2)C(C)C	n	n	n	n	x	x	x
COc1cccc(C(=O)OCC(=O)c2c[nH]c3ccccc23)c1OC	n	n	n	n	n	n	n
CN(C)CCNC(=O)c1cccc2nc3c(ccc4ccccc43)nc12	44	n	42	n	n	n	n
COc1ccccc1C(=O)COC(=O)Cc1c[nH]c2ccccc12	n	n	n	n	x	x	x
COc1ccc(CC(=O)OCC(=O)c2c[nH]c3ccccc23)cc1	53	n	n	n	n	n	n
COc1ccc(S(=O)(=O)N2CCC(C(=O)NCc3cccs3)CC2)cc1	n	n	n	n	x	x	x
CCCC1=C(C(=O)OCC)C(c2ccc(F)cc2)n2ncnc2N1 (stereo not drawn)	n	n	n	n	x	x	x
COc1cc(CC(=O)OCC(=O)c2c[nH]c3ccccc23)cc(OC)c1OC	50	n	n	n	n	n	n
COC(=O)c1c(C(=O)OC)c2c(-c3ccccc3)cc3cccc1n32	37	n	37	n	n	n	n
COc1ccc(S(N)(=O)=O)cc1C(N)=O	n	n	n	n	x	x	x
CCN1CCN(C(=O)Nc2cccc3ccccc23)CC1	n	n	n	n	x	x	x
COCc1cc(C)nc2sc(C(=O)NCCO)c(-n3cccc3)c12	n	n	n	n	x	x	x
CN=c1nc(-c2ccccc2)n(-c2ccccc2)s1	n	48	n	n	n	n	n
CCN1C(=O)/C(=C\c2nc3ccccc3c(=O)n2-c2ccccc2)c2ccccc21	n	n	n	n	x	x	x
Cc1ccccc1OCC(=O)OCC(=O)c1c[nH]c2ccccc12	n	n	n	n	n	n	n
Cc1nc(SCC(=O)NCc2ccc3c(c2)OCO3)c(C#N)c2c1CCCC2	n	n	n	n	x	x	x
COc1ccc(C(CNC(=O)c2ccc(C)c(S(=O)(=O)N3CCCCC3)c2)N2CCCC2)cc1 (stereo not drawn)	n	86	56	n	n	n	n
CC1CCCC(N2CCN(C(=O)c3ccccc3F)CC2)C1 (stereo not drawn)	n	u	37.8	n	x	x	x	BoNT-A LC CP1=n;BoNTF LC inh 1=n;LF protease CP1=n
COC(=O)c1c(C)oc2ccc(OC(=O)N3CCOCC3)cc12	n	n	n	n	x	x	x
Cc1cc2cc(CNC(=O)c3ccc(S(=O)(=O)N4CCCCC4)cc3)ccc2n1C	80	n	n	n	n	n	n
